# PubChem BioAssay
# Activity calls are given as the source filed them.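 How the source made its calls, unless noted: active means inhibition at or above 50% at 10 µM; inactive means inhibition below 50%.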
# Tests used:
# [1] = inhibitors of TNFa-induced NFkB p65 translocation, primary screen, imaging, HUVEC, MLSMR starter and 10KST1 sets (AID 438;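 active means inhibition above 20% together with a positive visual image hit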;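 further: compound added about 3h40 before a 20 min TNFalpha stimulation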;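 on inhibition: signal is the nuclear over cytoplasmic p65 intensity ratio per well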); details: HUVEC TNFa-induced p65 nuclear translocation; cell count: measured here: nuclei count (cytotoxicity indicator), at 2.08 µM; inhibition: at 2 µM, stronger effect = higher value, 0% TNFa-plus-vehicle, 100% no-TNFa wells
# [2] = inhibitors of mutant huntingtin aggregation, primary screen, imaging, exon1htt(103Q)mCFP cells, high-content imaging (AID 483;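 active means visual image review flags a hit and inhibition of aggregation exceeds 20%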;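 further: compound exposure lasted 3 days before fixation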;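 on nuclei count: percent of the per-plate median nuclei count of sample wells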); details: exon1htt(103Q)mCFP cell line, aggregate imaging, at 2 µM; inhibition of aggregation: stronger effect = higher value; nuclei count: measured here: cell count, toxicity
# [3] = inhibitors of E-selectin induction by TNFa, primary screen, imaging, HUVEC, immunofluorescence, MLSMR starter and 10KST1 sets (AID 487;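 active means visually confirmed hit in the image check and inhibition above 20%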;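 on inhibition: signal is fraction of cell area covered by stained E-selectin grains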;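 on nuclei count: 100% = median nuclei count of all wells on the same plate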); details: HUVEC TNFalpha-induced E-selectin immunofluorescence imaging, at 2 µM; inhibition: stronger effect = higher value; nuclei count: measured here: cell number, toxicity
# [4] = molecular target: Voltage-gated potassium channel subunit beta-2 (Rattus norvegicus) (UniProt P62483); experiment: KvBeta enzyme negative modulators, primary screen, biochemical, NADPH fluorescence (AID 622;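 active means fluorescence slope higher than the sample average by over 3 SD, cut at about -0.22 in these data, passing the limit was not always enough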;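 further: slope of raw intensity against log time taken from 70 to 1610 s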); details: recombinant KvBeta, 4-cyanobenzaldehyde reduction, at 10 µM, stronger effect = higher value
# Sequence of Voltage-gated potassium channel subunit beta-2 (Rattus norvegicus) (P62483 whole entry, looked up): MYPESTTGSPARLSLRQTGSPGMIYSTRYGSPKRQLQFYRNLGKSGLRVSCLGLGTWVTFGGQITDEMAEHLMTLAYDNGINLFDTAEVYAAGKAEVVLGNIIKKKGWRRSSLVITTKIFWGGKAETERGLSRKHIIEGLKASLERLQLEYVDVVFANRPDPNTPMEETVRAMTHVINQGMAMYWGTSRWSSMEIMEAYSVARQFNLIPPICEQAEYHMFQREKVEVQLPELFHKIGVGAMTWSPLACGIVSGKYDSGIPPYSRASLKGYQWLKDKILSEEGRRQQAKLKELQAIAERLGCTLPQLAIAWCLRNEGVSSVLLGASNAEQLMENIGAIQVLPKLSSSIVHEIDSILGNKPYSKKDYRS
# [5] = molecular target: Voltage-gated potassium channel subunit beta-2 (Rattus norvegicus) (UniProt P62483); experiment: KvBeta positive modulators, primary screen, biochemical, NADPH fluorescence (AID 623;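 active means NADPH fluorescence slope more negative than the mean of all samples by about 3 SD, 99.7% confidence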;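 further: fluorescence intensity change per second fitted from 20 to 320 s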); details: Recombinant KvBeta, NADPH fluorescence decrease slope, 10 min; at 10 µM; stronger effect = lower value
# [6] = molecular target: Alpha-2C adrenergic receptor (Homo sapiens) (UniProt P18825); experiment: modulators of alpha2C/GIRK thallium flux, primary screen, cell-based, HEK293 alpha2C/GIRK1/2 (AID 624;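 active means fluorescence slope after compound addition differing from the mean of all screened samples at 99.7% confidence, in either direction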;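 further: slope of fluorescence ratio to pre-addition baseline per second over 15 to 24 s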); details: thallium flux BTC fluorescence, at 10 µM, actives lie on both sides
# Sequence of Alpha-2C adrenergic receptor (Homo sapiens) (P18825 whole entry, looked up): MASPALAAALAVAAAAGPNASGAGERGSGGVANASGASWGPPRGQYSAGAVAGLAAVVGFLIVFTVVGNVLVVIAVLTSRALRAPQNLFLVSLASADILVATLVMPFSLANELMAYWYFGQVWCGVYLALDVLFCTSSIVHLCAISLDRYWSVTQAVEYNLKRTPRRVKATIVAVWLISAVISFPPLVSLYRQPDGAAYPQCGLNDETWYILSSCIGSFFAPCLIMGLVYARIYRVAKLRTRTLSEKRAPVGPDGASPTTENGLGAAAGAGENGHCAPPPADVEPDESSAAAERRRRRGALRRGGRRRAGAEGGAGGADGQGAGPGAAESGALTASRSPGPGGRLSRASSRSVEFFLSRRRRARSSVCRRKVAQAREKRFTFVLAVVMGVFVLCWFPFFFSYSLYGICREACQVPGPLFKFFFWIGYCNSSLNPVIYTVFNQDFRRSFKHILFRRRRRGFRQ
# [7] = inhibitors of Sendai virus-induced IRF3 signaling, primary screen, TLR/RLR signaling modifier project, cell-based, Sendai virus stimulus, luciferase, 10K MLSCN set (AID 602276); details: HEK293 RL24 IRF3 luciferase reporter, at 10 µM, stronger effect = higher value;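 further: firefly luciferase from ISG56 promoter only with Renilla not read in this screen; 0% = Sendai virus plus DMSO and 100% = medium plus DMSO without virus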
# [8] = inhibitors of poly I:C-induced TLR3 signaling, primary screen, cell-based, poly I:C stimulus, luciferase, 10K MLSCN set (AID 602277;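 active means inhibition of the reporter signal at or above 50%; inactive means inhibition below 50%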); details: HEK293-TLR3 RL24 IRF3 luciferase reporter, at 10 µM, stronger effect = higher value
Compound,cell count [1],inhibition [1],inhibition of aggregation [2],nuclei count [2] [%],inhibition [3],nuclei count [3] [%],fluorescence slope [4],NADPH fluorescence slope [5],slope [6],inhibition [7],inhibition [8]
O=C(COC(=O)c1cccc(S(=O)(=O)N2CCc3ccccc32)c1)NC1CCS(=O)(=O)C1 (stereo not drawn),611,8.9% (inactive),-6.2% (inactive),125,-104% (inactive),111,-0.283 (inactive),-7.3e-05 (inactive),0.00577 (inactive),3.1% (inactive),12.9% (inactive)
COc1ccc(-n2ncc3c(=O)n(CC(=O)OCc4ccccc4)cnc32)cc1,506,5.2% (inactive),-19.6% (inactive),94.6,-26% (inactive),101,-0.377 (inactive),-4.4e-05 (inactive),0.00543 (inactive),-0.623% (inactive),3.88% (inactive)
CCn1c(SCC(=O)Nc2cccc(C)c2)nc2c(c1=O)SC(C)C2 (stereo not drawn),576,-3.4% (inactive),40.7% (inactive),85.6,-11.7% (inactive),86,-0.537 (inactive),-4.6e-05 (inactive),0.00615 (inactive),12.1% (inactive),25.9% (inactive)
COc1ccc(OC)c(CNC(=O)COc2cc(=O)n(C)c3ccccc23)c1,367,4.3% (inactive),-8.1% (inactive),105,18% (inactive),100,-0.349 (inactive),-7.1e-06 (inactive),0.00576 (inactive),6.07% (inactive),6.23% (inactive)
CC(C)OC(=O)CSc1nnc(-c2ccc(O)cc2)n1Cc1ccccc1,289,-1% (inactive),12.9% (inactive),106,-57.2% (inactive),105,-0.415 (inactive),-4.5e-05 (inactive),0.00549 (inactive),20.3% (inactive),16.8% (inactive)
O=C(CCN1C(=O)C2C3C=CC(C3)C2C1=O)Nc1c(F)cc(F)cc1Br (stereo not drawn),827,-6.6% (inactive),16.5% (inactive),95.3,-21.9% (inactive),120,-0.587 (inactive),-6.8e-05 (inactive),0.00666 (inactive),-0.108% (inactive),11.7% (inactive)
O=C(c1ccc(-c2ccccc2)cc1)N1CCN(c2ncccn2)CC1,332,-21.2% (inactive),11.5% (inactive),76,-38.6% (inactive),85.3,-0.429 (inactive),-2.4e-06 (inactive),0.00541 (inactive),2.14% (inactive),28.8% (inactive)
N#CCCN(C(=O)Nc1ccc(Cl)cc1)c1ccccc1,355,-2.1% (inactive),-8.5% (inactive),98.6,-15.7% (inactive),99.7,-0.632 (inactive),2.2e-05 (inactive),0.00361 (inactive),-5.26% (inactive),-52.7% (inactive)
Cc1cccc(N2CCN(C(=O)C3CCCN(S(=O)(=O)c4cnc[nH]4)C3)CC2C)c1 (stereo not drawn),387,1.7% (inactive),-14% (inactive),107,-11.9% (inactive),122,-0.438 (inactive),1.5e-05 (inactive),0.00647 (inactive),6.53% (inactive),17.4% (inactive)
COc1cc(C2NC(=O)NC(C)=C2C(=O)OCC2CCCO2)ccc1O (stereo not drawn),401,1.8% (inactive),-5.3% (inactive),112,-105% (inactive),114,-0.489 (inactive),-3.4e-05 (inactive),0.00604 (inactive),1.44% (inactive),24.7% (inactive)
CN(C)CC(C(=O)c1ccccc1)c1ccccc1 (stereo not drawn),460,2.4% (inactive),-28% (inactive),13.4,20.2% (inactive),113,-0.251 (inactive),-1.2e-05 (inactive),0.0054 (inactive),11% (inactive),82.3% (active)
CCOC(=O)N1CCN(C(=O)CSc2nnc(COc3ccccc3)o2)CC1,596,4.7% (inactive),-3.5% (inactive),105,-3.6% (inactive),112,-0.565 (inactive),1.8e-05 (inactive),0.00595 (inactive),-13.9% (inactive),10.1% (inactive)
CCOC(=O)c1c(C)[nH]c(C(=O)Cn2c(=O)oc3ccccc32)c1C,256,7.6% (inactive),17.3% (inactive),97.3,31.3% (inactive),98.7,-0.285 (inactive),-6.3e-06 (inactive),0.00653 (inactive),-8.59% (inactive),-12.4% (inactive)
Cc1cc(C)n(-c2nc3sc4c(c3c3nnc(SC(C)C)n23)CC(C)(C)OC4)n1,352,8.5% (inactive),2.2% (inactive),113,-22% (inactive),117,-0.455 (inactive),1.9e-05 (inactive),0.00472 (inactive),-16.9% (inactive),-11.9% (inactive)
COc1ccc2nc(NC(=O)C3CCCN(S(=O)(=O)c4cccc5nsnc45)C3)sc2c1 (stereo not drawn),607,-3.9% (inactive),-14% (inactive),113,2% (inactive),122,-0.455 (inactive),3.3e-05 (inactive),0.00595 (inactive),-3.68% (inactive),-37.1% (inactive)
COc1ccccc1N1CC(O)=C(c2nc3ccccc3c(=O)[nH]2)C1=N,399,1.4% (inactive),22.7% (inactive),62.7,-73.7% (inactive),126,-0.546 (inactive),-3.6e-05 (inactive),0.00655 (inactive),11.7% (inactive),28.7% (inactive)
Cc1nc2ncnn2c(C)c1CCC(=O)NCCCN1CCN(c2cccc(Cl)c2)CC1,352,-2% (inactive),-0.5% (inactive),99.1,-40.4% (inactive),107,-0.505 (inactive),-5.1e-05 (inactive),0.0065 (inactive),4.7% (inactive),16.9% (inactive)
O=C(CN1CCC(NC(=O)c2ccc(F)cc2)CC1)NCc1ccccc1F,435,4.6% (inactive),-0.1% (inactive),101,-192% (inactive),110,-0.438 (inactive),-6.6e-06 (inactive),0.00564 (inactive),10.1% (inactive),23.8% (inactive)
CC1CCCCN1S(=O)(=O)c1ccc(NC(=O)c2cccs2)cc1 (stereo not drawn),678,-14.6% (inactive),25.4% (inactive),86.3,-25.1% (inactive),104,-0.431 (inactive),9.2e-06 (inactive),0.00361 (inactive),-0.562% (inactive),5.71% (inactive)
CC1CCN(Cc2nc3c(c(=O)n(C)c(=O)n3C)n2Cc2cccc3ccccc23)CC1,703,-22.3% (inactive),12.7% (inactive),105,-26.6% (inactive),131,-0.427 (inactive),-2.4e-05 (inactive),0.00536 (inactive),13.1% (inactive),41.7% (inactive)
Cc1sc2nc(CN3CCN(S(=O)(=O)c4cccc5nonc45)CC3)[nH]c(=O)c2c1C,661,-16.4% (inactive),11.8% (inactive),60.7,-55.1% (inactive),116,-0.411 (inactive),-5.6e-05 (inactive),0.00421 (inactive),3.59% (inactive),1.1% (inactive)
O=C1N(CCCCN2C(=O)C3(OCCO3)c3ccccc32)c2ccccc2C12OCCO2,578,-18.8% (inactive),-8.4% (inactive),104,-60.9% (inactive),112,-0.381 (inactive),2.4e-05 (inactive),0.00398 (inactive),9.05% (inactive),16.5% (inactive)
CCOC(=O)N1CCN(S(=O)(=O)c2ccc(OCC)c(C)c2)CC1,604,-11.1% (inactive),-7.7% (inactive),106,8.2% (inactive),102,-0.625 (inactive),-3.8e-06 (inactive),0.00615 (inactive),0.885% (inactive),11.9% (inactive)
Cc1ccnc(SCCn2c(N3CCCCC3)nc3c2c(=O)n(C)c(=O)n3C)n1,249,4.4% (inactive),-9.4% (inactive),93.5,-49.1% (inactive),107,-0.319 (inactive),1.8e-05 (inactive),0.00339 (inactive),10.1% (inactive),36.5% (inactive)
COC(=O)CC1C(=O)NCCN1C(=O)NC1CCCCC1 (stereo not drawn),714,-4.5% (inactive),-18.8% (inactive),110,-116% (inactive),110,-0.559 (inactive),-1.3e-05 (inactive),0.0059 (inactive),-2.45% (inactive),2.41% (inactive)
Cc1c(C(=O)N2CCN(c3ccccc3)CC2)sc2ncnc(N3CCN(c4ccccc4)CC3)c12,613,6.2% (inactive),9.7% (inactive),107,-70.4% (inactive),127,-0.445 (inactive),-1.1e-05 (inactive),0.00705 (inactive),7.72% (inactive),4.87% (inactive)
CCOc1ccc(-c2cc(C(=O)N3CCN(c4ccccn4)CC3)c3ccccc3n2)cc1,619,7.9% (inactive),-11.8% (inactive),86.4,-19.3% (inactive),111,-0.473 (inactive),-6.7e-06 (inactive),0.00673 (inactive),34% (inactive),-64.8% (inactive)
N#CC1=C(N)Oc2cc(O)ccc2C1C1CCCCC1 (stereo not drawn),527,0.6% (inactive),18.3% (inactive),103,-33.8% (inactive),85.8,-0.443 (inactive),1.3e-05 (inactive),0.00336 (inactive),14.1% (inactive),25.6% (inactive)
